This note sets out measurements from ChEMBL document CHEMBL1961873, “Compounds: GSK PKIS; Assays: Nanosyn kinase panel” (2012).

For orientation: inhibition means the change of the read-out against control, counted positive when it falls.

Assay [1] deals with T1, Inhibitor of nuclear factor kappa-B kinase subunit epsilon (Homo sapiens) (UniProt Q14164).
T1 sequence (whole entry): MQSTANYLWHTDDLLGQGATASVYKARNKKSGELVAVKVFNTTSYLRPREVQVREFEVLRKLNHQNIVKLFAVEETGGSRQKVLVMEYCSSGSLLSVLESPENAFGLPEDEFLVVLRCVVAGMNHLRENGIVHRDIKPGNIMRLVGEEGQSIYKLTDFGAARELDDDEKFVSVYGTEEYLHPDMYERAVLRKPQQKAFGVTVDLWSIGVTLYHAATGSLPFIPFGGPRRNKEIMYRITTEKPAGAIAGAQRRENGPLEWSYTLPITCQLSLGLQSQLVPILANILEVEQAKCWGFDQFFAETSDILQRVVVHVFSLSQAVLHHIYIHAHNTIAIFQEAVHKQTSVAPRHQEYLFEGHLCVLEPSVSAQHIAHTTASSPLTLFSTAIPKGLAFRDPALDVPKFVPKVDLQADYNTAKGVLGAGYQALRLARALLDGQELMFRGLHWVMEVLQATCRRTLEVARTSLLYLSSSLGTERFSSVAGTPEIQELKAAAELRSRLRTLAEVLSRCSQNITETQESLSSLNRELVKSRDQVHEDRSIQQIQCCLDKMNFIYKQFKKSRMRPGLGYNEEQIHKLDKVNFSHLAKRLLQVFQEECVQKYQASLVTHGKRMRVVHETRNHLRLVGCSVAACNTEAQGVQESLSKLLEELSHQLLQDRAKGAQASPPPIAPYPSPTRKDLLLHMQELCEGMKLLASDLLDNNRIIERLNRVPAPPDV
The settings on record: at 1 µM.

The target of assay [2] is T2, Serine/threonine-protein kinase Nek1 (Homo sapiens) (UniProt Q96PY6).
T2 sequence (whole entry): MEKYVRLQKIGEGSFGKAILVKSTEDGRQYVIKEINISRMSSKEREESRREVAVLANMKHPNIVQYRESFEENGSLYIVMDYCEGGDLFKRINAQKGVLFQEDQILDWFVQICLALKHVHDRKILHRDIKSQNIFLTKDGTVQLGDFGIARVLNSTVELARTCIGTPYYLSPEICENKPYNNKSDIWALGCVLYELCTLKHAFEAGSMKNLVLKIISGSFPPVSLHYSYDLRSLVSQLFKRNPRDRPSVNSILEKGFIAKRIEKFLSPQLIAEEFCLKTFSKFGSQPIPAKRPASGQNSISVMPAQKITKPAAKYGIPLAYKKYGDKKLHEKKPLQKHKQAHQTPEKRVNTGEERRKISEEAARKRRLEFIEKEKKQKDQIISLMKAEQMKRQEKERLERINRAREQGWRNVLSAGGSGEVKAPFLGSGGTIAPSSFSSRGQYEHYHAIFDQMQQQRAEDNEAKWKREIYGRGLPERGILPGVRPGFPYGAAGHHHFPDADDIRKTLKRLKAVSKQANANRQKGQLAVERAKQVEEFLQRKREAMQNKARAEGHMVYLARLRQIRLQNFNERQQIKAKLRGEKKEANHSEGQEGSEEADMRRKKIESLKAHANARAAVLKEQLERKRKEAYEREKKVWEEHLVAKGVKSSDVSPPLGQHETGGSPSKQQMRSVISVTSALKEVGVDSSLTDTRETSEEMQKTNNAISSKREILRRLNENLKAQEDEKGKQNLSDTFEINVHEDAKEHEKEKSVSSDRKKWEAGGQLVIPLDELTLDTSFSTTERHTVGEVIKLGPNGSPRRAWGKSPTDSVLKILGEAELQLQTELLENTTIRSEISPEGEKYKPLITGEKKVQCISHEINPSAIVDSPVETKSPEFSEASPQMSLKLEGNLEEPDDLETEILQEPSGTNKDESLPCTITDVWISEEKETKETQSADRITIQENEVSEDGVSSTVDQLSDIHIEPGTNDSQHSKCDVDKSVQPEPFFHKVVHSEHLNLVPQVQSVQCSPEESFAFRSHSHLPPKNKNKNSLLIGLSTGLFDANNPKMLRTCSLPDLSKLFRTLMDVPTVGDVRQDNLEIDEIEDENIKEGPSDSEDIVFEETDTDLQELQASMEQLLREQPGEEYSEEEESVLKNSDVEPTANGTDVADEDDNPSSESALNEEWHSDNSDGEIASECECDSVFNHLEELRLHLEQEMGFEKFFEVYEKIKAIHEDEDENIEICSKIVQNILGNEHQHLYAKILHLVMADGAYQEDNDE
As to conditions: at 0.1 µM.

The target in assay [3] is T2, Serine/threonine-protein kinase Nek1 (Homo sapiens). The settings on record: at 1 µM.
For assay [4], the target named is T3, Serine/threonine-protein kinase Nek2 (Homo sapiens) (UniProt P51955).
T3 sequence (whole entry): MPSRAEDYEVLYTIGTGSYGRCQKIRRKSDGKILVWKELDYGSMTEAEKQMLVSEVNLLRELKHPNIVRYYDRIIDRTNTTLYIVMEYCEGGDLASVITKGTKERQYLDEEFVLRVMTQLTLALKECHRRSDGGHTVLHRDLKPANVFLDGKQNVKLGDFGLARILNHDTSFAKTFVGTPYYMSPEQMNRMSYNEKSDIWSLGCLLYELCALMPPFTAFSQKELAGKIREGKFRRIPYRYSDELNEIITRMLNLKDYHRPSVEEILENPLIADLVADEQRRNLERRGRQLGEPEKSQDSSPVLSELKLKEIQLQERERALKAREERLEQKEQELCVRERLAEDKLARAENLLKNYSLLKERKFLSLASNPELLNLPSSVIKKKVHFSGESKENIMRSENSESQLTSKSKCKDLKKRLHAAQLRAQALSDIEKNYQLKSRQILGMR
The settings on record: at 0.1 µM.

The target of assay [5] is T3, Serine/threonine-protein kinase Nek2 (Homo sapiens). As to conditions: at 1 µM.
Assay [6] addresses Serine/threonine-protein kinase Nek6 (Homo sapiens) (UniProt Q9HC98). The settings on record: at 0.1 µM.
Assay [7] shares this target. As to conditions: at 1 µM.
The target of assay [8] is Serine/threonine-protein kinase Nek7 (Homo sapiens) (UniProt Q8TDX7). The settings on record: at 0.1 µM.
Chain of Serine/threonine-protein kinase Nek7 (Homo sapiens) (Q8TDX7 whole entry, looked up): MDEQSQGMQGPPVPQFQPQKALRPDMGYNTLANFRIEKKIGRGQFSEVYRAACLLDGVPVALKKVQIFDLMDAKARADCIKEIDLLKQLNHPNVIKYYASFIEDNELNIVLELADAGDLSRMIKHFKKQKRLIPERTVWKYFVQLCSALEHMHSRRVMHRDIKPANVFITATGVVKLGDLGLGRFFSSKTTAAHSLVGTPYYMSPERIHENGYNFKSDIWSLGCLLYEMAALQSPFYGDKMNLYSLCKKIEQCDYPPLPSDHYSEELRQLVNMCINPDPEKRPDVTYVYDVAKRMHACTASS
Assay [9] has the same target. The settings on record: at 1 µM.
Assay [10] addresses T4, Serine/threonine-protein kinase Nek9 (Homo sapiens) (UniProt Q8TD19).
T4 sequence (whole entry): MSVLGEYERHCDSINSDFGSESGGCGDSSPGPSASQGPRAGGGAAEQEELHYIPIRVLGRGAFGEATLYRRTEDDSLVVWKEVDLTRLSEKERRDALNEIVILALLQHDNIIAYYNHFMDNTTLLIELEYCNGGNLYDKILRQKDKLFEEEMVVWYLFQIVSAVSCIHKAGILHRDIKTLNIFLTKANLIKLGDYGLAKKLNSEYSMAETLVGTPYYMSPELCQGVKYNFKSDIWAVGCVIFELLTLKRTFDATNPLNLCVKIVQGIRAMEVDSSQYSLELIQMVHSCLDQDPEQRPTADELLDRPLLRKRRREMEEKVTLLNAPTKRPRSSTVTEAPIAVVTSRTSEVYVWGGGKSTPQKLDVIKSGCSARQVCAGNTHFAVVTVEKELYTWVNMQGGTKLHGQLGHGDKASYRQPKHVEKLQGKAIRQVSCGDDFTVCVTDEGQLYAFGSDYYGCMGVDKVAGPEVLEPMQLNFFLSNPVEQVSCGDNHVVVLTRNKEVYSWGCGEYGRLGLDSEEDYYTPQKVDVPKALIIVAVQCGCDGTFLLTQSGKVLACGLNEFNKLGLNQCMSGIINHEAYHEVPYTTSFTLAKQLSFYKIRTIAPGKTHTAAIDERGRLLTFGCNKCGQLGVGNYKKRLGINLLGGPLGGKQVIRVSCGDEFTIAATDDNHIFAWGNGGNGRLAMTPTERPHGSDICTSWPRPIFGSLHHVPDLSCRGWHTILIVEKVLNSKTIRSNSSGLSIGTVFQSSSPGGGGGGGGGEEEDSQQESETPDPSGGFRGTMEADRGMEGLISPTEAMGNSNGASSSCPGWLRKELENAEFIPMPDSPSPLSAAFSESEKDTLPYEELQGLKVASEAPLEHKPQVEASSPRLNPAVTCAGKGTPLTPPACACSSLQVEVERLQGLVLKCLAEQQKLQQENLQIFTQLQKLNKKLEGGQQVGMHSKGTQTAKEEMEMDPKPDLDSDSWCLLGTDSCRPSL
The settings on record: at 0.1 µM.

Chain of Serine/threonine-protein kinase Nek6 (Homo sapiens) (Q9HC98 whole entry): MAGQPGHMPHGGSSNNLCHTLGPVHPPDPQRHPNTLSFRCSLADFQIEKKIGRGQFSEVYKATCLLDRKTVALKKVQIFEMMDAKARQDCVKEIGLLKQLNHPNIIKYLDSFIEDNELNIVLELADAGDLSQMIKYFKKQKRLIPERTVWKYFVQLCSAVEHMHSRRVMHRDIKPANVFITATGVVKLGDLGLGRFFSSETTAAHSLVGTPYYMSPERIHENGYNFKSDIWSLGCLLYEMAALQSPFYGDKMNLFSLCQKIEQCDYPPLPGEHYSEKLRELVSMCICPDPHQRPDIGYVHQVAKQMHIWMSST

Take `CCn1c(-c2nonc2N)nc2ccccc21`: the inhibition in [1] worked out at 1.58%; in assay [2], 2.18%; in [3] it was 2.6%; in assay [4] it was 3.43%; in assay [5], 4.15%; in [6] it was 5.78%. The inhibition was 0.38% in assay [7], 2.9% in assay [8], 4.22% in assay [9] and 0.97% in [10].
On to `c1ccc(COc2ccc(Nc3ncnc4ccc(-c5ccco5)cc34)cc2)cc1`, for which the inhibition in [1] was 3.49%; in assay [2], 0.6%; in assay [3], 1.07%; in assay [4] it was 1.15%; in [5] it was 0.92%; in assay [6], -0.18%. Further, the inhibition in [7] is -0.36%; in [8] it was -0.99%; in assay [9], 1.84%; in [10], 1.17%.
For `COc1cc2c(cc1Nc1nc(Nc3ccsc3C(N)=O)c3cc[nH]c3n1)N(C(=O)CN(C)C)CCC2(C)C`, the inhibition in assay [1] was determined as 35.2%; in [2] it was 2.74%; in [3], 2.8%; in [4], 6.02%; in assay [5], 7.22%; in assay [6], 2.59%. In addition, the inhibition was 5.27% in assay [7], 12.7% in assay [8], 42.1% in assay [9] and 4.77% in assay [10].
Turning to `Cc1cccc(Nc2ncc(-c3ccccc3)o2)c1`, the inhibition in [1] worked out at 6.48%; in assay [2] it was 4.04%; in assay [3], 3.56%; in [4] it was 3.46%; in assay [5], 3.62%; in assay [6] it was 0.75%. In addition, the inhibition in [7] stood at 2.04%; in assay [8], 2.47%; in assay [9], 4.58%; in assay [10] it was 8.57%.
`c1cc(-c2cnn3nc(N4CCOCC4)ccc23)nc(NC2CC2)n1`: the inhibition in assay [1] stood at 5.49%; in [2], 3.14%; in [3] it was 6.78%; in [4] it was 4.47%; in [5] it was 4.05%; in assay [6], 0.95%. Also, the inhibition in assay [7] was 0.56%; in assay [8], 3.89%; in assay [9], 4.77%; in assay [10], -1.68%.
As to `COc1ccc(-c2cc3c(N)ncnc3o2)cc1`, the inhibition is -1.16% in [1]; 0.22% in assay [2]; 3.78% in assay [3]; -1.56% in assay [4]; -1.7% in [5]; -0.18% in assay [6]. Also, the inhibition in assay [7] is -1.06%; in assay [8] it was -2.18%; in [9], -0.87%; in assay [10], 4.69%.
`COC(=O)Nc1nc2ccc(Oc3ccc(NC(=O)Nc4cccc(Cl)c4)cc3)cc2[nH]1`: the inhibition in assay [1] was determined as 1.25%; in assay [2], 0.97%; in assay [3], 0.11%; in assay [4], 0.46%; in [5] it was 0.04%; in assay [6], 2.21%. Moreover, the inhibition in assay [7] is -0.77%; in assay [8], 1.46%; in [9] it was 1.97%; in assay [10], 5.35%.
As for `CCc1nn2ncccc2c1-c1ccnc(NC2CC2)n1`, the inhibition in assay [1] was 6.61%; in assay [2], 3.1%; in assay [3] it was 4.93%; in assay [4], 3.32%; in assay [5], 3.36%; in [6], 2.16%. For the same compound, the inhibition in assay [7] turned out to be 3.98%; in assay [8], 1.99%; in assay [9] it was 3.9%; in [10], 2.26%.
